SARS PLpro yeast – inhibitors of SARS-CoV papain-like protease in yeast | 0.19% of 330,000 active | S. cerevisiae expressing SARS-CoV PLpro, growth rescue | Potency, µM (top dose mostly 32.9 µM), inactives show top-dose activity, positive = growth rescue, most hits filed as activators | AID 485353; calls by dose curve; note: 0% is about no effect; nearly all actives have a fitted effect of over 55% in size
Pf growth 96h – inhibits malaria parasite growth, 96 h; P. falciparum luciferase reporter growth, 96 h; Potency, µM (top dose mostly 28.7 µM), for the others: at the highest dose activity change, negative = inhibition, hits mostly inhibitors; 6.9% of 320,000 active; AID 504834; note: % is set by controls: 0 for no effect and ±100 for the full control effect
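Cell-based qHTS: luciferase-tagged P. falciparum in erythrocytes (2% hematocrit, 0.05% parasitemia final) incubated with compounds for 96 hours, 37 C, 5% CO2; luciferase detection reagent then added and luminescence measured.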
AMA1 RON2 block – inhibitors of Plasmodium falciparum AMA1-RON2 interaction | AlphaScreen AMA1-biotinylated RON2 peptide binding | Potency, µM (series often up to 58.2 µM), inactives show top-dose activity change, negative = inhibition, actives largely listed as inhibitors | 0.2% of 360,000 active | AID 720542;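 note: 0% = vehicle wells and -100% = peptide control; nearly all actives have a fitted effect of over 45% in size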
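AMA1 (3D7) with his tag at 25 nM final met compounds first, then biotinylated RON2 peptide at 25 nM; detection used donor plus acceptor beads, 10 µg/mL apiece, read by AlphaScreen after 30 min at room temperature.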
Pf growth 48h – P. falciparum growth inhibition at 48 hours (one generation); P. falciparum luciferase growth in erythrocytes, 48 h; Potency, µM (top dose mostly 28.7 µM), without a hit: at the top dose activity change, negative = inhibition, hits mostly inhibitors; 5.9% of 310,000 active; AID 504832; note: % is set by controls: 0 for no effect and ±100 for the full control effect
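Compounds are pin-transferred into medium, infected erythrocytes (2% hematocrit, 0.1% parasitemia final) are added, and plates sit one parasite generation at 37 C in 5% CO2. Detection reagent is then added and luminescence measured.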
Starred values were filed as active, the others as inactive; ? = inconclusive; · = no result shown; [ ] = remark or other dose. Compounds with a hit are over-represented: about 9.4% of the library has one in this group of screens. Unless noted, calls come from the whole dose curve; as a rule, active = well fitted curve in the direction sought with a large enough effect; inconclusive = small, poorly fitted or top-dose-only effect, or another doubt; inactive = no such curve, though single readings can be large; an effect the other way counts as inactive or inconclusive. Potency is the fitted concentration of half-maximal effect.

SMILES	SARS PLpro yeast	Pf growth 96h	AMA1 RON2 block	Pf growth 48h
Cc1ccc(OCC(O)CN2CCCC2)cc1 (stereo not drawn)	0%	?	0%	2%
CCOC(=O)Nc1ccc2c(c1)N(C(=O)CCN1CCN3CCCC3C1)c1ccccc1CC2 (stereo not drawn)	-5%	15µM*	-1%	-28%
Cc1ccc(-c2csc(NCCc3nc4cc(Cl)c(Cl)cc4n3CCCO)n2)cc1	·	·	83%	·
O=c1c2c3c(sc2n(CCN2CCOCC2)c(=O)n1Cc1ccco1)CCCCC3	1%	2.6µM*	-8%	?
CNc1ccccc1C(C)(C)c1cc(-c2cccc(OC)c2)no1	-3%	?	1%	?
Cc1ccc(OCCN2CCN(CC(O)Cn3c4ccccc4c4ccccc43)CC2)cc1 (stereo not drawn)	-60%	19%	·	2.6µM*
CN(Cc1cccnc1)Cc1c(C(=O)N2CCc3ccccc3C2)nc2ccc(Cl)cn12	-1%	-17%	-2%	?
C=CCn1c(=NC(=O)C2COc3ccccc3O2)sc2cccc(OC)c21 (stereo not drawn)	-1%	1.2µM*	14%	7.4µM*
CCCc1cc(=O)oc2cc(OCC(=O)N3CCN(Cc4ccc5c(c4)OCO5)CC3)ccc12	-5%	12µM*	-1%	?
O=C(COc1ccc(S(=O)(=O)N2CCOCC2)cc1Cl)NCCCn1ccnc1	-2%	13%	-30%	-9%
CCc1ccc(OCC2c3cc(OC)c(OC)cc3CCN2C(=S)NCCOC)cc1 (stereo not drawn)	-18%	10µM*	-27%	?
CC(=O)OCCn1c(=O)c2cc3c(=O)n(CCOC(C)=O)c(=O)c3cc2c1=O	8%	13%	6%	16%
O=C(CNC(=O)c1ccccc1)OCc1cccc([N+](=O)[O-])c1	-1%	0%	-15%	8%
C/C(=N\OCc1nc2ccccc2c(=O)n1/N=C/c1cc(C)cc([N+](=O)[O-])c1O)c1ccccc1	6%	?	-1%	6.6µM*
Oc1ccccc1-c1cc(C(F)(F)C(F)F)[nH]n1	-10%	16%	6%	?
CCCCCn1c(=O)[nH]c2cc(C(=O)NCCN3CCCCC3C)ccc2c1=O (stereo not drawn)	5%	?	10%	12µM*
COC(=O)C1=C(c2ccc(OC(F)(F)F)cc2)C[C@@H]2CC[C@H]1N2C(=O)NCc1cc(C)oc1C(F)(F)F	1%	8.3µM*	-5%	12µM*
CCCCN1C(=O)CCC(C(=O)O)C1c1ccccc1 (stereo not drawn)	1%	-21%	5%	0%
CC(C)(C)n1nc2c(c1NC(=O)c1ccc([N+](=O)[O-])cc1)CS(=O)(=O)C2	-1%	8.3µM*	17%	25%
Cc1ccnc(NS(=O)(=O)c2ccc(NC(=O)c3ccc([N+](=O)[O-])s3)cc2)n1	4%	12µM*	-13%	4.1µM*
O=C(CN1C(=O)C2C3CCC(C3)C2C1=O)NCc1ccco1 (stereo not drawn)	0%	22%	-2%	31%
COc1ccc(C2CC(c3cccc(OC)c3)n3nc(N)nc3N2)cc1 (stereo not drawn)	0%	?	-5%	?
Cc1cccc(NS(=O)(=O)c2cc(C(=O)N3CCN(C)CC3)ccc2C)c1	9%	9.3µM*	6%	·
COC(C(=O)C(O)C(C)O)C1Cc2cc3cc(OC4CC(OC5CC(O)C(OC)C(C)O5)C(OC(C)=O)C(C)O4)c(C)c(O)c3c(O)c2C(=O)C1OC1CC(OC2CC(OC3CC(C)(O)C(OC(C)=O)C(C)O3)C(O)C(C)O2)C(O)C(C)O1 (stereo not drawn)	·	?	·	0.12µM*
COCCCNC(=S)N1CCN(C)CC1	-1%	-2%	-16%	2%
SMILES	SARS PLpro yeast	Pf growth 96h	AMA1 RON2 block	Pf growth 48h
CC(=O)Nc1ccc(OCC(O)Cn2c(C)nc3ccccc32)cc1 (stereo not drawn)	3%	30%	-13%	·
O=C(NCCN1CCN(C(=O)c2ccc(F)cc2)CC1)c1ccc(F)cc1	3%	12µM*	-3%	4%
COc1ccc(C)cc1N=Nc1ccc(O)c2ncccc12	?	?	-45%	2.6µM*
COc1ccc(OC)c2c(N3CC(C)OC(C)C3)cc(C(F)(F)F)nc12 (stereo not drawn)	-22%	0%	-8%	112%
CCn1cc(C(=O)NCc2ccco2)c(=O)c2cc(S(=O)(=O)N3CC(C)CC(C)C3)ccc21 (stereo not drawn)	-2%	-6%	4%	?
CCOc1ccc(/C=N/NC(=O)Cc2csc(Nc3cccc(C(F)(F)F)c3)n2)c(OCC)c1	-1%	38%	92%	57%
Cc1ccc(S(=O)(=O)N2CCC(=O)N(C(COCc3ccc(C(F)(F)F)cc3)Cc3ccccc3)CC2)cc1 (stereo not drawn)	-7%	7.4µM*	-1%	?
COc1ccc(CNc2ccc3cn[nH]c3c2)c(OC)c1OC	20%	?	-3%	·
C=CC(=O)N(CCC)C(c1ccccc1)c1ccccc1OC (stereo not drawn)	-4%	?	-4%	13µM*
CCCc1cc(=O)[nH]c(SCC(=O)N2CCC(C(=O)OCC)CC2)n1	4%	-28%	-10%	·
CC(C)c1ccc(NC(=S)NC2CCCCCC2)cc1	0%	3%	85%	-23%
Cc1cc(NC(=O)Cn2c(=O)c3c(ncn3CCC(C)C)n(Cc3ccccc3)c2=O)no1	-2%	6%	-6%	3.3µM*
Cc1cc(Br)cc(C)c1OCC(=O)NNC(=O)c1cccs1	-1%	12µM*	69%	-9%
CC1CCN(C(=O)c2cc(-c3ccc4c(c3)OCO4)on2)CC1	-2%	9%	-3%	183%
FC(F)(F)c1cccc(N2CCN(Cc3cccnc3)CC2)c1	6%	4.7µM*	-14%	?
NC(=O)OC[C@@H]1[C@H](NC(=O)/C(=N/OCC(=O)O)c2csc(N)n2)C(=O)N1S(=O)(=O)O	·	0.43µM*	·	?
OCC1(CCOc2ccccc2)CCN(Cc2ccccc2OC(F)F)CC1	?	?	13%	-7%
C=CCn1c(C)cc(/C([O-])=C(/C(=S)Nc2ccc(OC(F)F)cc2)[n+]2ccc(N(C)C)cc2)c1C	0%	3.7µM*	16%	?
CCCCn1c(N)c(N(CCC(C)C)C(=O)c2cc(Cl)nc3ccccc23)c(=O)[nH]c1=O	-4%	?	-1%[11.6 µM]	-28%
CCCCN(Cc1cc2cc(OC)ccc2[nH]c1=O)C(=O)c1ccccn1	-4%	12%	-3%	3%
COc1ccccc1CC(=O)N(Cc1ccccc1)c1ccc(C)cc1	-8%	9.3µM*	-7%	?
O=C(Nc1nc2ccccc2n1Cc1ccccc1)c1ccco1	1%	·	-1%	13µM*
CCCCCOP(=O)(OCCCCC)C1(NS(=O)(=O)c2ccccc2)C=CC(=O)c2ccccc21 (stereo not drawn)	-10%	7.4µM*	?	9.3µM*
CCC(NS(=O)(=O)c1cnn(CC)c1)c1ccccc1 (stereo not drawn)	0%	10%	17%	13%
O=C(CN1CCc2cc3c(cc2C1)OCCCO3)Nc1ccc(S(=O)(=O)N2CCCC2)cc1	10%	13µM*	0%	?
CNC(=O)c1cc(NC(=O)CCn2nc(-c3ccccc3)c3ccccc3c2=O)ccc1OC	2%	0.83µM*	-7%	2.1µM*
O=C(OCc1cn([C@@H]2CN(C(=O)c3cccs3)[C@@H](c3ccc(Cl)cc3)C[C@H]2O)nn1)c1ccccc1	·	·	-6%	·
O=C(Cc1ccc(F)cc1)NC1CCSC1=O (stereo not drawn)	0%	60%	-9%	-1%
Cc1nc2n(n1)CC(O)CS2 (stereo not drawn)	1%	-12%	3%	5%
